Data: PubChem BioAssay AID488900 (National Center for Advancing Translational Sciences (NCATS), 2010)
Records with an inconclusive call do not appear. A number with no mark means an inactive call. Activity calls are given as the source filed them. Calls follow the shape of the dose curve; as a rule, active = well fitted curve in the direction sought with a large enough effect; inconclusive = small, poorly fitted or top-dose-only effect, or effect the other way, or another doubt; inactive = no such curve, though single readings can be large or run the other way.

assay: Secondary Assay for lipid storage modulators: Hela cell LDSA assay for probe SAR; settings: HeLa lipid droplet accumulation, BODIPY 493/503 cytometry, oleate-fed; series mostly up to 46.1 µM; activity change, negative = less lipid storage: at the top concentration
From the text: NIH Molecular Libraries Probe Production Centers Network [MLPCN] NIH Chemical Genomics Center [NCGC] MLPCN Grant: 1 R03 MH085686-01 Assay Submitter (PI): Beller, Mathias; Max-Planck-Institut fur Biophysikalische Chemie NCGC Assay Overview: Storing lipids as a reservoir for energy or the anabolism of elementary metabolites is a common feature of probably all cells and is conserved from bacteria to humans. The universal cellular lipid storage organelle is the so-called lipid storage droplet (LD). Although ubiquitous, LDs share a simple structure composed of a hydrophobic core that harbors the storage lipids, which is shielded by a droplet-specific phospholipid monolayer to which proteins are attached. The current model of LD biogenesis involves an incorporation of the lipid core into the membrane leaflets of the endoplasmic reticulum (ER) followed by a subsequent budding-like maturation of a LD, which ultimately pinches off. Once released, LD volume can increase by localized lipogenesis or fusion of existing droplet. Storage lipids are re-mobilized enzymatically by lipase activity. Lipase regulation in the adipocyte is heavily studied and involves multiple components including catecholamine signaling, the LD-associated proteins Perilipin and comparative gene identification (CGI-58) and at least two lipases named hormone sensitive lipase (HSL) and adipocyte triglyceride lipase (ATGL). LD regulation outside of the adipocyte is poorly understood and only few components are known. However, there is an urgent need to learn more about ectopic fat depots as mislocalized storage of lipids, for example in the liver or muscle, is an eminent health problem associated with insulin resistance or the metabolic syndrome.
NCGC Assay Protocol Summary: The assay was performed with Hela cells, using an oleic acid feeding protocol similar to the S3 assay. We dispensed 4 uL of cells to give 700 cells/well into Greiner bio-one 1,536-well plates (black walled, clear bottom). Triacsin C (Sigma-Aldrich T-4540), an inhibitor of long-chain fatty acyl CoA synthetase that blocks synthesis of triglycerides, was used as a positive control for lipid under-storage using a final concentration of 20 uM. The orexin antagonist, SB408124 - previously identified to stimulate lipid over-storage, was used as a positive control for lipid over-storage using a final concentration of 20 uM. A total of 23 nL of compound solution of different concentrations were transferred to the assay plates using a Kalypsys pin tool equipped with a 1,536-pin array containing 10-nL slotted pins (FP1S10, 0.457-mm diameter, 50.8 mm long; V&P Scientific). One microliter of oleic acid was added (400 uM final concentration), and the plate was lidded with stainless steel rubber gasket lined lids containing pinholes. After 18-24 h incubation at […] and 95% humidity, 4 uL of the dyes BODIPY 493/503 (Molecular Probes) and the Cell Tracker Red CMTPX dye (Molecular Probes) were added to the wells to stain lipid droplets and enumerate cell number, respectively. Fluorescence was detected by excitation of the fluorophores with a 488-nm laser on an Acumen Explorer (TTP Lab Tech). The total intensity in channel 2 (500-530 nm) reflected lipid droplet accumulation. Cells were detected using channel 3 (575-640 nm) with 5-um width and 100-um depth filters. The ratio of the number of objects in PMT channel 2 over the number of objects in PMT channel 3 was also calculated. Percent activity was computed relative to an internal control (100% inhibited lipid droplet deposition due to the presence of 20 uM Triacsin C), which was added to 32 wells/plate.

Structure (SMILES)	Potency	activity change, negative = less lipid storage
O=C(NC1CCCc2c1cnn2-c1cc(F)cc(F)c1)c1cccc2nccnc12 (stereo not given)	8.65 µM (active)	
COc1ccc(CCNC(=O)c2cc3sccc3n2Cc2ccccc2)cc1OC		0%
COc1ccc(-c2cnc(SCC(=O)Nc3nccs3)n2Cc2ccccc2)cc1		0%
CN(C)CC(=O)NC1CCCc2c1cnn2-c1ccc(F)cc1F (stereo not given)		21%
O=C(NC1CCCCC1)NC1(C(=O)N2CCCC2)CCCCC1		0%
CCOC(=O)C1CCN(C(=O)C2(NC(=O)NCc3ccccc3)CCCCC2)CC1		41.3%
Cc1ccc(-c2cnc(SCC(=O)Nc3nc(C)cs3)n2Cc2ccco2)cc1		0%
CCOc1ccc(CCNC(=O)c2cc3sc(CC)cc3n2C)cc1OCC	0.217 µM (active)	
CCOc1ccc(CCNC(=O)c2cc3sccc3[nH]2)cc1OCC		8.64%
COc1ccc(-c2cnc(SCC(=O)Nc3nc(C)cs3)n2Cc2ccco2)cc1		0% [at 30.7 µM]
COc1ccc(CCNC(=O)c2cc3sccc3n2Cc2ccc(Cl)cc2)cc1OC		0% [at 30.7 µM]
O=C(Cc1ccccc1)NC1CCCc2c1cnn2-c1ccc(F)cc1F (stereo not given)		-75%
O=C(NC1CCCc2c1cnn2-c1ccc(F)cc1F)c1ccn[nH]1 (stereo not given)		24.7%
O=C(NC1CCCc2c1cnn2-c1ccc(F)cc1F)c1ccccc1 (stereo not given)		-2.47%
O=C(NC1CCCc2c1cnn2-c1ccc(F)cc1F)C1CCCCN1 (stereo not given)		-20.7%
